Compound activity: PubChem, several laboratories
PGE2 EP2 inh = blocks the human prostaglandin E2 receptor EP2. P43116. C6 glioma cells expressing human EP2, cAMP TR-FRET; cells stimulated with saturating PGE2. inhibition, % at 25 µM. 0.52% of 260,000 active;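 active means percent inhibition above 40 after rounding to a whole number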;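 further: rat C6 glioma host cells with rolipram phosphodiesterase inhibitor present; the protocol text gives 20 µM as final concentration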
Target sequence (P43116 whole entry, looked up): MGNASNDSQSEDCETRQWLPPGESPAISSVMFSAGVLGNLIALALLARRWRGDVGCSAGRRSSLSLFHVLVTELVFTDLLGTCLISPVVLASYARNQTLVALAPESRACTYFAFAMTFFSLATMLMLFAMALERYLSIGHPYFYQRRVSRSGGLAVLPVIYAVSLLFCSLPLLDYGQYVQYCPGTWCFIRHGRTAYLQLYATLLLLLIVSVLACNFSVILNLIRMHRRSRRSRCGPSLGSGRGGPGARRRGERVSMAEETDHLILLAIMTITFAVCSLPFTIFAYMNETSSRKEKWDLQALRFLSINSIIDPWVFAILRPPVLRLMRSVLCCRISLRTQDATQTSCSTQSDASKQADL
Avidin bead fluor = avidin bead compound fluorescence profile. Avidin beads, compound fluorescence 488/530 nm, flow cytometry; hits give high values. fluorescence (KMESF) at 10 µM. 0.38% of 220,000 active; in the data active means fluorescence above about 47
Efa HMGR inh = inhibitors of class II HMG-CoA reductase from Enterococcus faecalis. 0.41% of 190,000 active. purified E. faecalis HMGR, NADPH absorbance 340 nm kinetic. inhibition, % at 10 µM. AID 1066;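 active means inhibition above a set limit, the median over all tested compounds plus 3 SD, cut at about 9.5% in these data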;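 further: enzyme runs in reverse so mevalonate oxidation gives rising NADPH absorbance; 0% = complete reaction with DMSO and 100% = background rate lacking mevalonate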
GSH fluor = GSH bead compound fluorescence profile; fluorescence (KMESF) at 10 µM; GSH beads flow cytometry, compound fluorescence 488/530 nm; hits give high values; 0.25% of 190,000 active; in the data active means fluorescence above about 89;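 further: glutathione beads carrying GST-tagged Bcl family fusion proteins plus one bare bead set; values are compound well signal with DMSO vehicle wells as background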
EP2 mod = EP2 receptor (human) modulation. induction, % at 25 µM. EP2-expressing cells, cAMP HTRF FRET, PGE2 co-stimulation. 0.83% of 260,000 active. P43116;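 active means compounds whose cAMP rise, as percent of the full-agonist control response, exceeds 60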;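 further: rat C6 glioma line stably carrying human EP2 under a CMV promoter; the protocol text gives 20 µM as final concentration; 100% = response of wells given 1 µM PGE2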
EP2 cAMP induct = human EP2 receptor cAMP induction, negative in counter-screens; shares compounds with EP2 mod; C6 glioma EP2 cells, cAMP HTRF induction; plus low (about EC15) PGE2 agonist; calls only at 20 µM (by protocol); 47% of 1,300 active;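 active means cAMP induction above 50% in the main assay while under 30% in all four parallel counter assays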;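 further: rat C6 glioma cells stably expressing human EP2 receptor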
The depositor's hits bear a star; i = inactive; / = no result shown; + = active, no number. An excerpt weighted towards active compounds, which were near 2.1% of everything screened.

SMILES	PGE2 EP2 inh	Avidin bead fluor	Efa HMGR inh	GSH fluor	EP2 mod	EP2 cAMP induct
COc1cccc(/C=N/c2oc(-c3ccccc3)cc2C#N)c1O	14	5	-3	47	78*	i
Cc1cc2cc3c(cc2nc1SCC(=O)OC(C)C)OCO3	/	38	-3	26	68*	+
O=C(O)C1CCCN(C(=O)NCc2ccccc2)C1 (stereo unspecified)	12	36	-5	13	-1	/
S=c1[nH]nc(C2CCCCC2)n1Cc1ccccc1	10	11	4	10	58	i
S=c1[nH]cc(-c2ccccc2)n1-c1ccccc1	11	32	-3	10	75*	i
CCOC(=O)c1sc2nc(C)nc(N3CCN(c4ncccn4)CC3)c2c1C	9	8	3	14	67*	i
Cn1c(=O)c2c(ncn2CCSS(=O)(=O)O)n(C)c1=O	6	/	/	/	61*	i
O=c1[nH]c2ccc(Br)cc2c(-c2ccccc2)c1N1CCOCC1	/	30	4	14	78*	i
CC(Cc1ccccc1)NC(=O)C1(c2ccccc2)CCOCC1 (stereo unspecified)	11	36	-1	42	69*	i
CCc1nn(CC(=O)NC(C)(C)C)c(=O)c2cc3ccsc3n12	/	/	/	/	11	/
CCOC(=O)CSc1nc(Cc2ccccc2)nc2ccccc12	10	10	-2	16	70*	+
CCC(C)(C)n1nnnc1C(c1ccncc1)N1CCC(Cc2ccccc2)CC1 (stereo unspecified)	3	7	-10	54	79*	i
Cc1cc(-c2cncnc2C2CCCN(C(=O)Cc3cccs3)C2)on1 (stereo unspecified)	/	/	/	/	-34	/
Cc1ccc(CN(CCCn2ccnc2)Cc2cc3c(cc2Cl)OCO3)s1	5	/	/	/	14	/
CC1=NN(c2ccc(Cl)cc2)C(=O)/C1=C\c1cccn1-c1ccc(S(N)(=O)=O)cc1	28	3	7	10	-13	/
CC1CCCN(Cc2nc3c(c(=O)n(C)c(=O)n3C)n2Cc2c(F)cccc2Cl)C1 (stereo unspecified)	9	8	-6	26	41	/
CCOC(=O)CSc1nc(-c2ccccc2)nc2ccccc12	5	7	-3	14	70*	+
CCCC(c1nnnn1C(C)(C)CC)N(Cc1ccccc1)Cc1cc2ccc(C)cc2[nH]c1=O (stereo unspecified)	12	/	/	/	26	/
Cc1ccc(C(=O)O)cc1NC(=S)NC(=O)Cc1ccccc1	9	7	1	27	2	/
Cc1nc2ccccc2nc1N1CCCCC1	16	21	-6	15	5	/
CC1CC(C)CN(CC(=O)NC(c2ccccc2)c2ccccc2)C1 (stereo unspecified)	9	7	-4	25	72*	i
COc1cc(C)c(C(=O)Oc2cc(C)c(C(=O)O)c(O)c2C)c(OC)c1C	8	7	-4	24	55	i
COc1cc2c(cc1OC)-c1cc(Nc3ccc4c(c3)OCCO4)nc(=O)n1CC2	13	11	-4	50	56	i
Cc1cc(C)c(S(=O)(=O)c2ccccc2)c(OC(=O)c2c(Cl)cc(Cl)cc2Cl)n1	16	9	2	56	76*	+
Cc1nc(Cl)sc1C(=O)O	3	18	-4	21	22	/
SMILES	PGE2 EP2 inh	Avidin bead fluor	Efa HMGR inh	GSH fluor	EP2 mod	EP2 cAMP induct
CCc1ccc(OCc2n[nH]c(=S)n2C(C)CCCC(C)C)cc1 (stereo unspecified)	4	8	0	16	69*	+
CC(c1cccs1)N(Cc1ccco1)C(=S)Nc1ccccc1Cl (stereo unspecified)	11	9	-1	19	57	/
CCOc1cccc(C2C(C(=O)c3ccco3)=C(O)C(=O)N2CCN2CCOCC2)c1 (stereo unspecified)	8	/	/	/	-18	/
CCCN1CC=C2C(C#N)=C(N)C(C#N)(C#N)C(c3ccc(OC)c4ccccc34)C2C1 (stereo unspecified)	10	/	/	/	-3	/
COc1ccc(-n2c(-c3ccccc3)nnc2-c2ccc(Cl)cc2)cc1	9	11	-1	30	69*	+
O=C(Nc1ccc(Cl)c(C(F)(F)F)c1)c1cccnc1	18	/	/	/	-150	/
O=C(COc1ccccc1)Nc1ccccc1N1CCN(c2ccccc2)CC1	8	6	-4	14	73*	+
CCOC(=O)C1CCN(c2c(-c3ccccc3)c3cc(Cl)ccc3[nH]c2=O)CC1	16	21	-6	14	80*	i
COc1cccc(/C=N/n2c(N)c(S(=O)(=O)c3cccs3)c3nc4ccccc4nc32)c1	4	7	3	53	-7	/
CN(C)c1nccc(N(Cc2ccccc2)Cc2ccccc2)c1C#N	8	8	-1	20	68*	+
Cn1c(=O)c2c(nc(CN3CCN(c4ccccc4)CC3)n2Cc2c(F)cccc2Cl)n(C)c1=O	2	22	-6	13	71*	i
Cc1ccc(NC(=O)CSc2nc(C3CC3)nc3sc(C)c(C)c23)c(C)c1	7	/	/	/	20	/
CCc1nc2ccc(NC(=O)Cn3cnc4sc(C)cc4c3=O)cc2[nH]1	4	/	/	/	-13	/
Cn1c(=O)c2c(nc(CN3CCN(c4ccccc4)CC3)n2Cc2ccccc2Cl)n(C)c1=O	6	16	-1	30	58	i
COc1ccc(-c2cc(C(F)(F)F)nc(S(=O)(=O)CCC(=O)NCc3cccnc3)n2)cc1	4	/	/	/	-32	/
CCCc1nc(SC2CCCC2)c2c(=O)n(C)c(=O)n(C)c2n1	7	7	-4	17	79*	+
Cc1cc(NC(=O)[C@H]2C[C@@H](c3ccc(F)cc3)NS(=O)(=O)N2C)no1	/	/	/	/	21	/
CC1=C/C(=C(/c2ccc(O)c(C)c2)c2ccccc2C(=O)O)C=CC1=O	5	/	/	/	51	i
Cc1cccc(Oc2nc(-c3ccccc3)cc(C)c2S(C)(=O)=O)c1C	16	8	0	5	72*	+
CC1CCCC(C)N1C(=O)CSc1nnc(COc2cccc3cccnc23)o1 (stereo unspecified)	5	10	0	13	-8	/
O=C(COc1ccccc1)Nc1cc(C(F)(F)F)ccc1N1CCCC1	19	10	2	27	79*	i
COc1ccc(-c2nc(NC(C)=O)sc2-c2ccc(OC)cc2)cc1	12	8	6	18	56	i
O=C1CCC(C(=O)OCC(=O)N2N=C3/C(=C/c4ccccc4)CCCC3C2c2ccccc2)N1 (stereo unspecified)	6	35	-5	11	78*	+
CCSc1ccccc1C(=O)N1CCCC1	1	4	-2	4	1	/
CCOc1cccc(CNc2ccc(O)cc2)c1OCc1ccccc1Cl	11	/	-5	16	84*	+
CCOC(=O)C1CCN(c2c(C(=O)c3ccccc3)cnc3ccc(CC)cc23)CC1	5	9	2	14	77*	i
CCCCNC(=O)C1CCN(Cc2ccc(OCc3ccccc3)cc2)CC1	11	7	2	21	-5	/
